# Test results: PubChem BioAssay AID2023 (NMMLSC, 2009)
# Several values for one entry are separate records, joined by “and”; a condition that tells them apart may be missing. Equal values may be shown once. The campaign covered roughly 320,000 compounds. About 1,100 (0.34%) were called active.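 Rule for the calls: active = GFP response vs DMSO above a set limit, about the screen mean plus 3 SD (cut at about 150% in these data); inconclusive = under 70 cell events counted for the yeast strain; inactive = the rest.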 Many of the other results were omitted from the sample, so actives are more common in it than they were. More than one record can exist for a structure, and the calls need not agree.
# Assay: TOR pathway LAP4-GFP level changes – S. cerevisiae, multiplex flow cytometry, MLPCN library, primary screen (AID 2023)
# Conditions: 3 h, at 10 µM, stronger effect = higher value, median GFP as percent of DMSO wells
row,SMILES,GFP response vs DMSO
1,Cc1[nH][nH]c(=O)c1C(c1ccc(-c2ccc(Cl)cc2)o1)c1c(C)[nH][nH]c1=O,184% (active)
2,Cc1cccc(C)c1N1CCN(S(=O)(=O)N2CCOCC2)CC1,110% (inactive)
3,O=C(O)Cc1csc(-c2cccc(Oc3ccccc3)c2)n1,110% (inactive) and 152% (active)
4,CCOc1ccc(C(c2c(C)[nH][nH]c2=O)c2c(C)[nH][nH]c2=O)cc1OCC,128% (inactive)
5,O=[N+]([O-])c1ccc(S(=O)(=O)Nc2cccc(-c3ccc(N4CCCC4)nn3)c2)cc1,100% (inactive)
6,CC1=C/C(=N\OS(=O)(=O)c2ccccc2)C=CC1=O,257% (active)
7,O=C(NCCc1ccccc1Cl)C1CCC(=O)N(CCCc2ccccc2)C1 (centres undefined),87.4% (inactive)
8,C#CCOCCOCCOCCNc1nc(N2CCN(C(=O)CCCCCCCCCCNC(=O)[C@H](CCCCN)n3cc(C)nn3)CC2)nc(N2CCN(C(=O)CCCCCCCCCCNC(=O)[C@H](CO)n3cc(CCCSC)nn3)CC2)n1,155% (active)
9,Cc1ccnc(NC(=O)CCNS(=O)(=O)c2ccc(C)c(C)c2)c1,81.8% (inactive)
10,CC(=O)Nc1ccc(N2C(=O)CC(Sc3nccc(C)n3)C2=O)cc1 (centres undefined),89.5% (inactive)
11,O=C(Nc1cccc(Cl)c1Cl)c1ccccc1NC(=O)C1CC=CCC1C(=O)O (centres undefined),67.7% (inactive)
12,O=C(Nc1cccc2ccccc12)c1onc2c1CCCC2,94% (inactive)
13,Cn1ncc(N2CCN(S(=O)(=O)c3ccc(Br)cc3)CC2)c(Cl)c1=O,170% (active)
14,CCCCCCSc1ccc([C@@H]2[C@@H]3C(=O)N(CC)C(=O)[C@@H]3[C@]3(C(=O)OC)CCCCN23)cc1OC,90.1% (inactive)
15,CC(CCc1ccc(O)cc1)NCc1ccc(Cl)cc1Cl (centres undefined),99.7% (inactive)
16,COc1ccc(Cn2c(-c3ccc(Cl)cc3)c[n+]3ccccc23)cc1,101% (inactive)
17,Fc1ccc(/C=N/Nc2nc(-c3cccnc3)nc3ccccc23)cc1,165% (active)
18,O=C(Nc1ccc(Br)cn1)c1ccc([N+](=O)[O-])o1,105% (inactive)
19,COc1cc(/C=C/C(=O)O)cc(S(=O)(=O)Nc2ccccc2C(=O)NCCc2ccccc2)c1OC,96% (inactive)
20,CCc1ccccc1NC(=O)c1cc(-c2ccc3c(c2)OCO3)on1,93.6% (inactive)
21,Cc1cc(NC(=O)CN2C(=O)NC(CCc3ccccc3)C2=O)no1 (centres undefined),92.5% (inactive)
22,O=c1[nH]c(CSc2ccccc2)nc2c1oc1ccccc12,107% (inactive)
23,CC(C(=O)Nc1ccccc1-c1ccccc1)N1CCOCC1 (centres undefined),100% (inactive)

row,SMILES,GFP response vs DMSO
1,CC12CN3CCN(CC(C3)/C1=N\NC(=O)c1ccccc1N)C2,102% (inactive)
2,Cc1ccc(CS(=O)Cc2ccc(C(=O)N3CCOCC3)o2)cc1 (centres undefined),103% (inactive)
3,Cc1cc2ccccc2n1CCC(=O)O,154% (active)
4,COc1cccc(NC(=O)COc2cccnc2[N+](=O)[O-])c1,94.7% (inactive)
5,Cc1onc(-c2c(F)cccc2Cl)c1C(=O)OCC(=O)N1C(C)CCCC1C (centres undefined),107% (inactive)
6,CCOC(=O)/C=c1\s/c(=C\c2ccc(C#N)cc2)c(=O)n1CC(=O)Nc1cccc(C)c1C,96.9% (inactive)
7,COc1ccc(S(=O)(=O)N2CCN(CC(=O)N3CCOCC3)CC2)cc1OC,95% (inactive)
8,CC(Oc1ccc2ccccc2c1)C(=O)NNC(=S)NC(=O)c1ccco1 (centres undefined),237% (active)
9,N#C/C(=C\N1CCOCC1)S(=O)(=O)c1ccc(Cl)cc1,113% (inactive)
10,CC1C=CCC2C(=O)N(c3cccc(C(=O)N4CCCCCC4)c3)C(=O)C12 (centres undefined),97.9% (inactive)
11,COC(=O)N/N=C/c1cn(CCCOc2ccc(C)cc2)c2ccccc12,89.7% (inactive)
12,CN(C)CCc1c[nH]c2ccc(Cn3cncn3)cc12,119% (inactive)
13,Cc1ccc(N=Cc2c(O)cc(C)oc2=O)c(C)c1,100% (inactive)
14,CN(c1cccc(NC(=O)Nc2ccc(Cl)cc2)c1)S(C)(=O)=O,107% (inactive)
15,CC(=O)Nc1ccc(NC(=O)COC(=O)C2CCC(C(C)(C)C)CC2)cc1 (centres undefined),107% (inactive)
16,CCOC(=O)CCC(=O)OCC(=O)NC(C)C1CC2CCC1C2 (centres undefined),100% (inactive)
17,COc1ccccc1CNC(=O)CN1CCC(n2cnc3cc(F)ccc32)CC1,97.5% (inactive)
18,CN(C)c1nc(=Nc2cccc(Cl)c2)ss1,191% (active)
19,CCOc1ccc(CCNC(=O)CN2C(=O)NC3(CCc4ccccc43)C2=O)cc1OCC (centres undefined),98.4% (inactive)
20,Cc1cccc(Nc2nc3c(S(=O)(=O)c4ccccc4)nnn3c3ccccc23)c1C,783% [may fluoresce green] (active)
21,CCOc1ccc(NC(=O)CN(C)C(=O)COc2cccc(CC)c2)cc1OCC,100% (inactive)
22,Cc1cc(Oc2ccc(Cl)cc2)nc(SCC(=O)c2ccccc2)n1,103% (inactive)
23,CCc1ccc(N(CC(=O)NCc2cccnc2)S(=O)(=O)c2ccccc2)cc1,96.7% (inactive)

row,SMILES,GFP response vs DMSO
1,Cc1ccc(S(=O)(=O)N(C)C)cc1NC(=O)c1ccc(-n2cncn2)c([N+](=O)[O-])c1,98% (inactive)
2,CC1=NNC(=O)C1Cc1c(Cl)cccc1Cl (centres undefined),98.6% (inactive)
3,O=C(COC(=O)c1cccnc1Cl)NC12CC3CC(CC(C3)C1)C2,104% (inactive)
4,COc1cccc(NC(=O)C2CCCN(c3ncnc4c3nc3n4CCCCC3)C2)c1 (centres undefined),94.5% (inactive)
5,C/C(N)=C(\C#N)C(=O)NCCc1ccccn1,87.1% (inactive)
6,COc1ccc2c(c1)O/C(=C\c1ccccc1O)C2=O,108% (inactive)
7,COc1ccccc1C(=O)Nc1ccc(OCc2nnc3c4ccccc4c(C)nn23)cc1,102% (inactive)
8,COC(=O)c1ccc(/C=C2/C(=O)Oc3ccccc32)cc1,93.2% (inactive)
9,Cc1cccnc1NC(=O)c1cccc(S(=O)(=O)N2CCN(c3ccc(F)cc3)CC2)c1,87.3% (inactive)
10,O=C(COC(=O)c1ccccc1Br)Nc1nnc(-c2ccccc2)o1,115% (inactive)
11,CCC(C)n1[nH]c(=O)cc1N (centres undefined),92.7% (inactive)
12,CCCCNc1c(-c2ccc(OC)c(Sc3ccc(OC)cc3)c2)nc2ccc(Cl)cn12,141% (inactive)
13,COc1cccc(C(=O)c2cc3ccc(O)cc3oc2=O)c1,121% (inactive)
14,COc1ccc(-c2nn(-c3ccccc3)cc2/C=N/Nc2ccccn2)cc1OC,96.4% (inactive)
15,COc1ccc(-n2c(C)cc(C(=O)CN3C(=O)NC4(CCc5ccccc54)C3=O)c2C)cc1 (centres undefined),96.4% (inactive)
16,O=C(Nc1nnc(-c2ccc(Cl)cc2)o1)c1ccccc1Br,159% (active)
17,CCCc1ccc(OCCNC(=O)c2ccco2)cc1,83.5% (inactive)
18,NC(=O)Cc1nc2scc(-c3ccc(Cl)cc3)c2c(=O)[nH]1,95.5% (inactive)
19,COc1ccccc1CNC(=O)CNC(=O)c1cn(-c2ccccc2OC)c(=O)c2ccccc12,95.4% (inactive)
20,Cc1cc(O)c(Sc2ccccc2)c(=O)o1,109% (inactive)
21,COC(=O)Cn1cc(/C=C/[N+](=O)[O-])c2ccccc21,164% (active)
22,CCc1ccc2c(c1)C1(NN=C(c3ccccc3)S1)C(=O)N2 (centres undefined),169% (active)
23,CC(C)=CCC/C(C)=C/C(=O)O,105% (inactive)
